Laboratory results as given in PubChem BioAssay AID1159580 (chemical genetic matrix, 2015).
“And” between values parts separate entries of the source, which are not always exact repeats. Identical values can stand only once. The campaign covered roughly 5,500 compounds. About 2,000 (36%) were called active. About 18% were inconclusive and are not listed. No stated cut-off is given here; in the data, active means normalized growth mostly below about 0.91 (no sharp cut-off); inconclusive means no clear call, values can overlap the other calls; inactive means mostly above about 0.92. Some of the results follow.

Test: chemical genetic growth profiling, strain panel (AID 1159580);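 further: tested at 20 µM; growth read once vehicle control cultures reached saturation at 30 °C; 1 = growth at the plate median or of vehicle wells; lower values mean less growth of the strain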
Conditions: S. cerevisiae deletion strains, growth OD

Measured: normalized growth

COc1c2ccoc2cc2oc(C)cc(=O)c12
inactive: locus YAL021C, strain ccr4, active compounds read low 1 | locus YAL026C, strain drs2, active compounds read low 0.999 | locus YAL030W, strain snc1, active compounds read low 0.987 | locus YBL061C, strain skt5, active compounds read low 1 | locus YBR009C, strain hhf1, active compounds read low 0.993 | locus YBR021W, strain FUR4, active compounds read low 0.997 | locus YBR023C, strain chs3, active compounds read low 0.991 | locus YBR171W, strain sec66, active compounds read low 0.987 | locus YBR229C, strain ROT2, active compounds read low 0.948 | locus YBR231C, strain swc5, active compounds read low 0.99 | locus YBR279W, strain paf1, active compounds read low 0.995 | locus YCL011C, strain gbp2, active compounds read low 0.985 | locus YCL016C, strain dcc1, active compounds read low 0.979 | locus YCL029C, strain bik1, active compounds read low 0.98 | locus YCL069W, strain vba3, active compounds read low 1.01 | locus YCR088W, strain abp1, active compounds read low 0.99 | locus YDL005C, strain med2, active compounds read low 1 | locus YDL035C, strain GPR1, active compounds read low 0.972 | locus YDL040C, strain nat1, active compounds read low 1 | locus YDL074C, strain BRE1, active compounds read low 0.981 | locus YDL101C, strain DUN1, active compounds read low 0.96 | locus YDL134C, strain PPH21, active compounds read low 0.964 | locus YDL185W, strain tfp1, active compounds read low 0.971 | locus YDL192W, strain arf1, active compounds read low 0.945 | locus YDR001C, strain nth1, active compounds read low 0.997 | locus YDR069C, strain doa4, active compounds read low 1 | locus YDR101C, strain arx1, active compounds read low 1.02 | locus YDR137W, strain rgp1, active compounds read low 1 | locus YDR159W, strain sac3, active compounds read low 1.02 | locus YDR162C, strain NBP2, active compounds read low 0.905 | locus YDR195W, strain ref2 1.03 | locus YDR297W, strain sur2, active compounds read low 1 | locus YDR318W, strain mcm21, active compounds read low 0.945 | locus YDR334W, strain swr1, active compounds read low 1 | locus YDR335W, strain msn5, active compounds read low 1 | locus YDR388W, active compounds read low 0.996 | locus YDR392W, strain spt3, active compounds read low 0.961 | locus YDR502C, strain sam2, active compounds read low 0.966 | locus YEL003W, strain gim4, active compounds read low 1 | locus YEL037C, strain rad23, active compounds read low 1 | locus YEL061C, strain CIN8 (second series), active compounds read low 0.997 | locus YEL061C, strain CIN8, active compounds read low 0.975 | locus YER015W, strain faa2, active compounds read low 0.997 | locus YER016W, strain bim1, active compounds read low 0.996 | locus YER110C, active compounds read low 0.972 | locus YER111C, strain swi4, active compounds read low 0.985 | locus YER155C, strain BEM2 (second series), active compounds read low 0.999 | locus YER155C, strain BEM2, active compounds read low 1 | locus YER167W, strain BCK2, active compounds read low 0.98 | locus YFR010W, strain ubp6, active compounds read low 0.985 | locus YGL078C, strain dbp3, active compounds read low 0.999 | locus YGL086W, strain mad1, active compounds read low 1.05 | locus YGL167C, strain pmr1, active compounds read low 0.997 | locus YGL173C, strain kem1, active compounds read low 0.984 | locus YGL227W, strain vid30, active compounds read low 0.986 | locus YGL240W, strain doc1, active compounds read low 1.01 | locus YGL248W, strain PDE1, active compounds read low 0.928 | locus YGL253W, strain hxk2, active compounds read low 0.988 | locus YGR078C, strain PAC10, active compounds read low 0.922 | locus YGR135W, strain pre9, active compounds read low 0.914 | locus YGR252W, strain gcn5, active compounds read low 0.912 | locus YHR013C, strain ard1, active compounds read low 0.993 | locus YHR027C, strain rpn1, active compounds read low 0.995 | locus YHR030C, strain SLT2, active compounds read low 0.987 and 1.04 | locus YHR079C, strain IRE1 (second series), active compounds read low 1 | locus YHR079C, strain IRE1, active compounds read low 1.04 | locus YHR094C, strain hxt1, active compounds read low 0.978 | locus YHR129C, strain ARP1, active compounds read low 0.981 | locus YHR142W, strain chs7, active compounds read low 0.971 | locus YHR200W, strain rpn10, active compounds read low 0.953 | locus YIL066C, strain RNR3, active compounds read low 0.971 | locus YIL073C, strain SPO22, active compounds read low 0.936 | locus YIL125W, strain kgd1, active compounds read low 1 | locus YIR030C, strain dcg1, active compounds read low 0.995 | locus YJL092W, strain hpr5, active compounds read low 0.993 | locus YJL095W, strain BCK1 (second series), active compounds read low 0.999 | locus YJL095W, strain BCK1, active compounds read low 0.884 and 1.03 | locus YJL115W, strain asf1, active compounds read low 1.01 | locus YJL129C, strain trk1, active compounds read low 1.01 | locus YJL134W, strain LCB3, active compounds read low 0.985 | locus YJL154C, strain vps35, active compounds read low 1.01 | locus YJL164C, strain tpk1, active compounds read low 0.989 | locus YJL166W, strain qcr8, active compounds read low 0.984 | locus YJL168C, strain set2, active compounds read low 1 | locus YJL187C, strain SWE1 (second series), active compounds read low 0.947 | locus YJR043C, strain POL32, active compounds read low 0.97 | locus YJR066W, strain TOR1, active compounds read low 0.993 | locus YJR075W, strain HOC1, active compounds read low 0.955
